Most compounds without a hit are left out; they make up all but 3.2% or so of the library.
DAGLB inhibitor: blocks human DAGLB lipase activity | Q8NCG7 | HEK293T DAGLB membrane lysate, EnzChek fluorogenic substrate | inhibition, % at 5.17 µM | 0.059% of 340,000 active; in the data active means inhibition above about 34%;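 further: 0% = enzyme with vehicle and 100% = wells lacking enzyme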
Target sequence (Q8NCG7 whole entry, looked up): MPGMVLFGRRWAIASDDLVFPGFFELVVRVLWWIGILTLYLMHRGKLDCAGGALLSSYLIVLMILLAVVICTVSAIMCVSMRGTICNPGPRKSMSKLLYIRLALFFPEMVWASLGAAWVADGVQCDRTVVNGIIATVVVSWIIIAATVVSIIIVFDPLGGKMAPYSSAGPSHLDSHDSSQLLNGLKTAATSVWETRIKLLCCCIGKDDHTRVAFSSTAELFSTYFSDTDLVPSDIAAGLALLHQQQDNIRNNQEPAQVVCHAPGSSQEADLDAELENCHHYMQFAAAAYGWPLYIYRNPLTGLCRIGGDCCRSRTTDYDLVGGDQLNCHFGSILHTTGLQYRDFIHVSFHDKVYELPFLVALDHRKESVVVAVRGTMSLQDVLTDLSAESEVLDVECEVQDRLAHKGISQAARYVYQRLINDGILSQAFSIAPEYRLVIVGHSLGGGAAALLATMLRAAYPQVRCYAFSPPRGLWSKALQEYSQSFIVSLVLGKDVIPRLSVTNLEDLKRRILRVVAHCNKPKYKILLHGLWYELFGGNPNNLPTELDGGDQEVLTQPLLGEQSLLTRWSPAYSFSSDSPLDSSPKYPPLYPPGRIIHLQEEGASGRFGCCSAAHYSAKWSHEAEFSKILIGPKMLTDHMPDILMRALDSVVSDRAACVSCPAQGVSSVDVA
MsrA inhibitor: inhibits bovine methionine sulfoxide reductase A; purified bovine MsrA, absorbance read-out; AID 651718; inhibition, % at 15.5 µM; 0.75% of 360,000 active; in the data active means inhibition above about 4.5%;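 further: 0% = vehicle wells with enzyme and 100% = reference inhibitor wells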
MsrA act: activates bovine MsrA enzyme. AID 602163. purified bovine MsrA, absorbance read-out. 0.3% of 360,000 active. activation, % at 10.6 µM; in the data active means activation above about 7.5%;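 further: 0% = vehicle and 100% = reference activator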
rCAG binder: molecules binding r(CAG) RNA repeats; r(CAG) RNA repeat, TO-PRO-1 dye displacement fluorescence; inhibition, % at 3 µM; 1.3% of 370,000 active;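 active means inhibition above the plate cutoff, the mean of all test compounds on that plate plus 3 SD, cut at about 35% in these data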;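 further: 0% = DMSO alone and 100% = 100 µM mitoxantrone as full dye displacement; higher means more dye released from RNA so lower well fluorescence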
DSG3 Ab inh: blocks pemphigus antibody binding to human desmoglein-3; P32926; DSG3-coupled beads, scFv-anti-DSG3-GFP binding, flow cytometry; hits give low values; binding (percent of control), % at 10 µM; 0.48% of 310,000 active; AID 588358;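 active means binding more than 3 SD below its plate's average and above zero; inconclusive means below that plate limit but binding exactly zero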;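 further: hits lower antibody fragment binding to DSG3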
NadD inh: NadD (S. aureus) enzyme inhibition; purified NadD enzyme, colorimetric absorbance read-out; inhibition, % at 20 µM; 0.78% of 360,000 active; in the data active means inhibition above about 26%
MsrA act confirm: bovine methionine sulfoxide reductase A activation confirmed. AID 602270. 12% of 1,000 active. shares compounds with MsrA act. purified bovine MsrA, absorbance read-out. activation, % at 10.6 µM; in the data active means activation above about 4%;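 further: enzyme coupled to thioredoxin and thioredoxin reductase with NADPH; 0% = vehicle wells and 100% = reference activator wells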
An asterisk follows results filed as active; ? = inconclusive; · = not tested or not shown.

SMILES	DAGLB inhibitor	MsrA inhibitor	MsrA act	rCAG binder	DSG3 Ab inh	NadD inh	MsrA act confirm
COc1ccc(OC)c(/C=N/N(CCC#N)C2=NS(=O)(=O)c3ccccc32)c1	1	0	7.9*	-1	86	-8	5.3*
CCOc1ccc(N2CC(C(=O)NCCCN3CCOCC3)CC2=O)cc1 (stereo not drawn)	2	0	9.1*	-2	?	-6	-2
NC(Cc1ccc(F)cc1)c1csc(NC(=O)NC(c2ccccc2)c2ccccc2)n1 (stereo not drawn)	·	-1	3	19	·	21	·
CC(C)(C)C(=O)NC1CCCCN(Cc2ccc(Cl)cc2)C1=O (stereo not drawn)	·	·	·	0	·	·	·
COC(=O)C1=C(C)N(Cc2ccc(C)cc2)C(=O)/C1=C\c1cc(OC)c(OC)c(OC)c1	-1	1	-3	4	89	0	·
O=C1CCC(C(=O)N2CCCC2)CN1Cc1cccc(C(F)(F)F)c1 (stereo not drawn)	-2	-1	9.8*	-3	·	-1	2
COc1ccc(-c2c(C(=O)c3ccccc3)[nH]c(N)c2C(=O)NC2CC2)cc1OC	·	0	-13	4	·	2	·
CCOC(=O)c1sc(=S)n(-c2ccccc2)c1SC	-6	3	9.2*	0	107	-1	-5
O=C(/C=C/Nc1ccc(S(=O)(=O)Nc2ncccn2)cc1)c1cccs1	1	0	-1	5	104	3	·
CC1CC(C(F)(F)F)n2ncnc2N1 (stereo not drawn)	-1	0	9.2*	5	102	7	1
CC(C(=O)N1CCCCC1)n1ncn2cccc2c1=O (stereo not drawn)	-1	0	20*	3	107	-4	0
c1cc(SSc2ccncc2)ccn1	-4	2	10*	0	96	13	-2
CC1(C)Oc2nc3ccccc3n2/C1=C\C#N	-2	0	8.0*	2	109	5	-2
O=C(O)[C@@H]1Cc2ccccc2N1	2	1	8.2*	16	·	-3	-2
C[N+]1(C)[C@H]2CC[C@H]1CC(OC(=O)C(O)c1ccccc1)C2 (stereo partly drawn)	·	·	·	2	·	·	·
O=C(NCSc1ccnc(SCNC(=O)c2ccc(F)cc2)n1)c1ccc(F)cc1	1	1	8.5*	-3	·	-1	2
CCN(C(=O)COC(=O)CCC(=O)c1ccc(Cl)cc1)c1c(N)n(Cc2ccccc2)c(=O)[nH]c1=O	1	0	7.7*	2	102	7	-2
Cc1ccc(NC(=S)N/N=C/c2ccc([N+](=O)[O-])s2)cc1	19	1	9.2*	28	90	-3	2
NC(=S)NN=C1CSSC1	-5	·	15*	·	102	7	23*
COC(=O)c1c(NS(C)(=O)=O)sc2c1CCCC2	-2	2	-3	5	96	-1	·
O=C(C1CCCCC1)n1ccc2ccc(-c3ccc4ccn(Cc5ccccc5)c4c3)cc21	·	·	·	12	·	·	·
Cc1cc(C(=O)N/N=C/c2ccc([N+](=O)[O-])o2)c(C)o1	-1	4	-7	17	90	0	·
CCOC(=O)c1cnc2c(OC)cccc2c1N1CCN(c2ccccc2OC)CC1	-5	0	8.5*	-9	106	-5	-1
O=C(O)c1ccc(NC(=O)c2cccc(S(=O)(=O)Nc3ccc(C(=O)O)cc3)c2)cc1	0	2	-4	-4	94	-3	·
CN(C)CCCn1c2c(c(SCC(=O)Nc3cccc4ccccc34)nc1=O)CCCC2	-1	-1	11*	1	101	-3	1
SMILES	DAGLB inhibitor	MsrA inhibitor	MsrA act	rCAG binder	DSG3 Ab inh	NadD inh	MsrA act confirm
CCNC(=O)N(C)c1nncnc1C(=O)NC	1	-1	21*	2	78	-6	-2
Cc1onc(-c2ccccc2Cl)c1C(=O)Nc1nnc(-c2ccc(F)cc2)s1	3	2	-8	14	100	0	·
O=C(O)CN1C(=O)/C(=C\c2cccc(OC(=O)c3ccco3)c2)SC1=S	5	1	-3	28	107	0	·
O=C(CSc1nc2c(c(=O)[nH]1)CCCC2)N1CCOCC1	·	·	·	0	·	·	·
COc1cc(NS(=O)(=O)c2ccc(NC(=S)NC(=O)C(C)(C)C)cc2)nc(OC)n1	3	1	-4	10	101	-3	·
O=C(CSc1nc2cc(Cl)ccc2s1)c1cc2ccccc2o1	-4	2	9.9*	22	101	-4	-2
CCOC(=O)c1cnc2nc(COc3ccccc3)[nH]n2c1=O	0	-1	12*	3	·	0	-3
CCCc1cc(C(=O)Cc2ccc(F)cc2)c(O)cc1O	-6	1	22*	6	107	-11	-2
Nc1ccccc1SC(CC(=O)c1ccccc1)c1ccccc1 (stereo not drawn)	-11	·	7.9*	·	110	1	0
Cc1ccc(NC(=O)CCN2C(=O)c3cccc([N+](=O)[O-])c3C2=O)c(Br)c1	1	1	-3	-2	98	-8	·
Cc1cc(SCC(=O)c2ccc3c(c2)OCO3)nc2ccccc12	-22	-1	-3	9	105	3	·
O=[N+]([O-])c1cccc(-c2csc(Nc3ccccc3)n2)c1	2	1	-14	9	100	2	·
Cc1cc(C(F)(F)F)n(-c2nc(C(=O)NNS(=O)(=O)c3ccccc3)cs2)n1	0	0	0	22	·	0	·
COc1ccc(/C=C2\Oc3ccccc3C2=O)cc1	-5	1	-4	2	100	-4	·
CCN(CC)C(=O)Cn1c(=O)n(CC(=O)N2CCCCC2)c(=O)c2sccc21	-3	0	-1	-2	?	-2	·
Cc1cc(/C=C2/C(=O)N(C)C(=S)N2C)c(C)n1C1CC1	1	3	-4	8	96	6	·
CCc1ccc(NC(=O)c2cc(S(=O)(=O)N3CCCC3)ccc2F)cc1	-4	-1	-2	2	99	-7	·
O=C(CN1C(=O)NC2(CCCCC2)C1=O)Nc1cc(C(F)(F)F)ccc1N1CCCC1	0	1	0	-7	107	-1	·
COc1ccc(N2CC(C(=O)Nc3ccc(S(=O)(=O)N4CCCCC4)cc3)CC2=O)cc1 (stereo not drawn)	-1	1	-6	4	102	5	·
COc1ccc(CCN2C(=O)COc3ccccc3C2C(=O)NCc2ccccc2)cc1OC (stereo not drawn)	·	0	-3	1	·	-4	·
O=C(CNC(=O)c1ccc([N+](=O)[O-])cc1)N/N=C\c1ccc(OC(=O)c2ccccc2)cc1	3	1	-2	1	79	22	·
